From PubChem
Rango release inh: qHTS Assay for Inhibitors of RanGTP induced Rango (Ran-regulated importin-beta cargo) - Importin beta complex dissociation; Snurportin-1 (Homo sapiens) + GTP-binding nuclear protein Ran (Homo sapiens) + Importin …; hit rate 0.071% among 340,000; Biochemical FRET Rango-importin beta, RanGTP-induced dissociation; Potency, µM (series often up to 46.1 µM); note: nearly all actives have a fitted effect of over 45% in size
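Compounds preincubate 5 min with complex of recombinant Rango and importin beta in PBS with 1 mM DTT. Ran (0.6 uM) loaded with 2 mM GTP plus 0.2 uM RCC1 starts dissociation; FRET is recorded 45 min later.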
Rango-impB inh: qHTS Assay for Inhibitors of Rango (Ran-regulated importin-beta cargo) - Importin beta complex formation; Rango CFP/YFP FRET sensor + importin beta, 45 min; Potency, µM (titrated, usually from 92.2 µM); hit rate 0.031% among 340,000; note: nearly all actives have a fitted effect of over 15% in size
Target sequence (Q14974 whole entry, looked up): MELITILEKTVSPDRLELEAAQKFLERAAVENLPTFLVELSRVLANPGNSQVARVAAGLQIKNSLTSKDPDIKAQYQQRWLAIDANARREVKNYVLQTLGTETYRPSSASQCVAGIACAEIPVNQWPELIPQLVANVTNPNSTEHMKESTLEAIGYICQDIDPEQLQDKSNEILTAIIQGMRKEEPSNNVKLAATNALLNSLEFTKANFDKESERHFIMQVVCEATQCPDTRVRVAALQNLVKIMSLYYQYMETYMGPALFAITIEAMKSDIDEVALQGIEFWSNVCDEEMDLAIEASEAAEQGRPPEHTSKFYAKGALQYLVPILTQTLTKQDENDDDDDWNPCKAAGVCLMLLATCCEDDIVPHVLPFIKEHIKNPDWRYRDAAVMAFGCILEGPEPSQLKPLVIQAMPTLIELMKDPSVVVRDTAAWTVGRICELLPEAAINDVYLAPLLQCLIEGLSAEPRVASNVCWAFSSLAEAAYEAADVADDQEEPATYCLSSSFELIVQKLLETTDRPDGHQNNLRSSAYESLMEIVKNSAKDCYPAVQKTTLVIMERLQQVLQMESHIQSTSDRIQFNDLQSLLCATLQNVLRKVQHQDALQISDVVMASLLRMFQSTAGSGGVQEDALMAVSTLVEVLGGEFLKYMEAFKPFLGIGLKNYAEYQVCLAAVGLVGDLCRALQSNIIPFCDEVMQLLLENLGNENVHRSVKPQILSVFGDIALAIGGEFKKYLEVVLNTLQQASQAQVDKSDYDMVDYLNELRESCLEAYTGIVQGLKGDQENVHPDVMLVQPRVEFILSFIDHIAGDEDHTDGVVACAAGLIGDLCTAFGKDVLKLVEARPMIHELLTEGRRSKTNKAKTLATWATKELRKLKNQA
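FRET biosensor (snurportin 1 IBB flanked by EYFP and cerulean), 50 nM, with compound 5 min, then 0.125 microM importin beta in PBS, 1 mM DTT, 0.02% Tween-20, 0.1% BSA. CFP/YFP ratio read after 45 min at room temperature; pre-read flags interference.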
KCNH2 WT inh: qHTS for Inhibitors of KCHN2 3.1: Wildtype qHTS; Voltage-gated inwardly rectifying potassium channel KCNH2 (Homo sapiens), Q12809; U2OS, BacMam KCNH2, thallium flux FluxOr; active compounds read low; activity change, % at 1.84 µM; hit rate 0.37% among 340,000; AID 720551, 2013;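 active = maximum activity change below -70%; inconclusive = maximum activity change between -70% and -50%; inactive = maximum activity change above -50%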
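U2OS cells were transduced with wild-type KCNH2 virus (2.03 x 10^8 / mL) for 4 h at room temperature, then cultured overnight at 37 C. Thallium flux was read with FluxOr dye. Rate constants were normalized to DMSO controls.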
CCT modulator: High-Throughput Screening for Modulators of Cytosolic Chaperonin Activity; purified chaperonin ATPase assay, HTRF ADP detection, 30 min; activity change, % (test concentration not listed), hits read low; hit rate 0.3% among 360,000; in the data active = activity change below about -30%
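TRiC at 40 or 20 nM final (batch-dependent) in 30 mM Tris pH 7.4, 100 mM KCl, 5 mM MgCl2, 1 mM DTT, with compound at single 76 uM and 10 uM ATP, 30 min at 37 deg C. ADP detected by HTRF Transcreener, 665/615 ratio.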
MmCpn inh: Inhibitors of TCP-1 ring complex (TRiC) of Methanococcus maripaludis (MmCpn): qHTS; hit rate 0.031% among 330,000; Chaperonin Mm-Cpn (Methanococcus maripaludis); Potency, µM (top dose mostly 76.9 µM), most hits filed as inhibitors; purified Mm-Cpn ATPase, ADP Transcreener TR-FRET; active = well fitted inhibition curve with a large enough effect; inconclusive = small, poorly fitted or top-dose-only effect; note: nearly all actives have a fitted effect of over 80% in size
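Eu-cryptate anti-ADP/ADP-d2 competition gives a ratio inversely related to ADP. Enzyme at 25 nM was pre-exposed to compound for 10 min, then given 10 uM ATP for 30 min, 37°C throughout.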
KCNH2 3.1 inh: qHTS for Inhibitors of KCHN2 3.1: Mutant qHTS; Potassium voltage-gated channel subfamily H member 2, brain isoform KCNH2 3.1 (human); U2OS KCNH2 3.1, thallium flux FluxOr; active compounds read low; activity change, % (tested at about 1.8 µM); hit rate 0.95% among 340,000; AID 720553, 2013;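 active = maximum activity change below -70%; inconclusive = maximum activity change from -70% to -50%; inactive = maximum activity change above -50%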;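 note: thallium influx rate constant from kinetic fluorescence after stimulation buffer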
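Channel expression came from 3.1 mutant virus (1.77 x 10^8 /mL) applied to suspended U2OS cells for 4 h. Flux was tracked with FluxOr dye plus Red40 quencher, and kinetic rate constants normalized to controls.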
Large screens that a line does not name were inactive. Hits are enriched below; roughly 1.4% of the tested compounds scored in any of these assays. Unless noted, calls come from the whole dose curve.

CCC(C)n1c(SCC(=O)NC(=O)Nc2ccc3c(c2)OCCO3)nc2ccccc2c1=O (centres undefined)	none
O=C(Nc1ccccc1N1CCOCC1)c1ccccc1NS(=O)(=O)c1ccc(F)c(F)c1	CCT modulator -31
CCc1ccc(Nc2nnc(SCC(=O)Nc3sccc3C(N)=O)s2)cc1	none
CCCn1cnc2cc(NCc3ccc(Br)cc3)ccc21	KCNH2 3.1 inh -83
CNCC(O)CN(c1ccccc1)c1ccccc1 (centres undefined)	KCNH2 3.1 inh -81
CC(C)Cn1cnc2c1c(=O)[nH]c(=O)n2Cc1ccccc1	KCNH2 3.1 inh -82
CN(CC1CCCN(CCc2ccc(Cl)cc2)C1)C(=O)c1ccco1 (centres undefined)	KCNH2 3.1 inh -79 (no result: MmCpn inh)
C=C1CCN([C@@H](CC(C)C)C(=O)NCCC(C)C)S(=O)(=O)c2ccccc21	KCNH2 3.1 inh -75 (no result: MmCpn inh)
CC1(C)N=C(N)NC(=NCCCOc2ccc([N+](=O)[O-])cc2)N1	none (no result: Rango release inh, Rango-impB inh, KCNH2 WT inh, MmCpn inh, KCNH2 3.1 inh)
COc1cccc(Nc2nc(C(N)Cc3ccccc3)cs2)n1 (centres undefined)	none (no result: Rango release inh, Rango-impB inh, KCNH2 WT inh, MmCpn inh, KCNH2 3.1 inh)
CCCn1cnc2cc(NCc3cccc(OC)c3)ccc21	KCNH2 3.1 inh -74
Nc1nonc1C(=O)N/N=C/c1cc2c(cc1Br)OCO2	Rango-impB inh inconclusive, CCT modulator -31
COc1ccc(OC)c(-c2nc(C(=O)NC3CCN(Cc4ccccc4)CC3)cc3c2[nH]c2ccccc23)c1	KCNH2 WT inh inconclusive, KCNH2 3.1 inh -97
Cc1cccc(NC(=O)C2CCCN2S(=O)(=O)c2cccc3cccnc23)c1 (centres undefined)	none (no result: Rango release inh, Rango-impB inh, KCNH2 WT inh, CCT modulator, KCNH2 3.1 inh)
Cc1cccc(-c2ccc3c(c2)C2CC3CCN2Cc2ccc3c(c2)OCO3)c1 (centres undefined)	KCNH2 3.1 inh -76 (no result: MmCpn inh)
Cc1ccc(CN2CCN(Cc3c[nH]c4ccccc34)CC2CCO)o1 (centres undefined)	none
O=C(Nc1c(F)cc(F)cc1Br)c1ccco1	CCT modulator -101
NC(=O)NC(=O)CSc1nc(C2CCCCC2)n(-c2ccccc2)n1	none
c1coc(-c2ccc3ncnc(NCc4cccs4)c3c2)c1	none (no result: Rango release inh, Rango-impB inh, KCNH2 WT inh, CCT modulator, KCNH2 3.1 inh)
CCCn1cnc2cc(NCc3ccccc3O)ccc21	none
Cc1cccc(CN2CCC(CNC(=O)CCNC(=O)Cn3ccc4ccccc4c3=O)CC2)c1	none
O=C(c1c(F)cccc1F)N1CCN(CCOc2ccccc2)CC1	none
Cc1c(C(=O)Nc2cccc(Cl)c2)c2ccccn2c1CCc1ccncc1	Rango-impB inh inconclusive, KCNH2 3.1 inh -74
Cc1ccnc(NC(=O)c2cc([N+](=O)[O-])cc([N+](=O)[O-])c2)c1	KCNH2 3.1 inh -89
O=[N+]([O-])c1ccc(N(CC(O)CN2CCCCC2)S(=O)(=O)c2ccccc2)cc1 (centres undefined)	KCNH2 3.1 inh -76
OC(CN1C2=NCCCN2c2ccccc21)c1ccc(Cl)cc1 (centres undefined)	KCNH2 3.1 inh -74
COc1ccccc1N=Nc1ccc(N)c(C)c1	none
O=C(COc1ccc([N+](=O)[O-])cc1)NCC(c1cccs1)N1CCOCC1 (centres undefined)	none
CC12CCC(=O)N1C(C(=O)NNC(=O)c1ccccc1)CS2 (centres undefined)	none
O=C(NCc1ccccc1Cl)[C@H]1CCCN1C(=O)[C@H]1CCCN1C(=O)c1ccc(Cl)cc1	none (no result: Rango release inh, Rango-impB inh, KCNH2 WT inh, MmCpn inh, KCNH2 3.1 inh)
Cc1cc(C)c(CN2CCC(CO)(CCOc3ccccc3)CC2)cc1C	KCNH2 3.1 inh -111
O=C(COC(=O)c1oc2ccccc2c1COc1ccccc1)NCCN1C(=O)CSC1=O	none
Cc1nonc1C(=O)N/N=C/c1ccc(O)cc1O	Rango release inh inconclusive, Rango-impB inh inconclusive
O=C(NCCCN1CCOCC1)c1ccccc1N1C(=O)[C@@H]2Cc3c([nH]c4ccccc34)C(c3ccc(F)cc3)N2C1=O (some centres undefined)	Rango-impB inh inconclusive, MmCpn inh inconclusive, KCNH2 3.1 inh -82
Cc1cccc(C)c1N1CCN(CCn2c(=S)[nH]c3ccccc3c2=O)CC1	none
CCN1C2=NCCCN2c2ccccc21	none
Cc1ccc(-c2nn(C)c(=O)c3ccccc23)cc1CNC(=O)NC1CCCCC1	KCNH2 WT inh -142, KCNH2 3.1 inh -166
O=C(Cc1nc2ccccc2[nH]1)c1ccc(Cl)cc1	Rango-impB inh inconclusive
COC(=O)c1ccccc1NC(=O)CN1CCC(NC(=O)c2ccc(C)cc2)CC1	none
COC(=O)[C@@H]1C[C@@]2(O)[C@H](O)[C@H](O)[C@H](O)C[C@H]2N1C/C=C/c1ccccc1	none
CC1(c2nnc(-c3ccncc3)o2)CC(c2ccc([N+](=O)[O-])cc2)=NO1 (centres undefined)	CCT modulator -62
O=C(Nc1ccc(CN2CCCCC2)cc1)c1sc2ccccc2c1Cl	KCNH2 3.1 inh -100
Cc1c(O)ccc(C(=O)CN2CCN(c3ccc(F)cc3)CC2)c1O	none
Cc1ccc(NC(=O)C2CCN(C(=O)c3ccc(F)cc3)CC2)nc1	none
COc1cc2[nH]c(C(=O)Nc3ccc(F)cc3)cc2c(OC)c1OC	none (no result: Rango release inh, Rango-impB inh, KCNH2 WT inh, CCT modulator, KCNH2 3.1 inh)
O=C(COc1ccc(Cl)cc1Cl)N/N=C/c1ccc(OC2OC(CO)C(O)C(O)C2O)cc1 (centres undefined)	KCNH2 WT inh -151, KCNH2 3.1 inh -157
COc1cc(C(=O)NCC(=O)OCc2ccccc2Cl)cc(OC)c1OC	CCT modulator -35
CC(C)C(C)(C#N)NC(=O)CSc1nc(C2CCCCC2)n(-c2ccccc2)n1 (centres undefined)	CCT modulator -33
CCOc1ccc(N2CC(O)(c3cccs3)[N+]3=C2CCCC3)cc1 (centres undefined)	KCNH2 WT inh inconclusive, KCNH2 3.1 inh -102
Cc1cccc(C)c1NC(=O)C(=O)c1cn(C)c2ccccc12	MmCpn inh 56µM
Cc1n[nH]c(C)c1CCCCOc1ccccc1	none
COc1ccc(CCn2c(C)cc3c(c2=O)C(c2ccncc2)C(C#N)=C(N)O3)cc1OC (centres undefined)	CCT modulator -36
OC(c1cc(F)cc(Cl)c1)c1ncc(-c2cccc(C(F)(F)F)c2)[nH]1 (centres undefined)	none (no result: Rango release inh, Rango-impB inh, KCNH2 WT inh, MmCpn inh, KCNH2 3.1 inh)
Clc1ccc(/C(Cc2nc3ccccc3[nH]2)=N\Nc2ccccc2)cc1	KCNH2 3.1 inh -102
O=C(c1ccccc1F)N1CCN(Cc2cccc(Cl)c2)CC1	none
